Data published in the supplement of paper PMC8007513.
Counter-ions that a name gives are not always drawn. ± gives the standard error. The campaign covered roughly 1,300 compounds. About 130 (10%) showed an effect of 50% or more. This is one part of a sample in which strong results are shown more often than they occur.

System: Trichoderma virens ATCC 9645
Assay: growth yield (OD600) with compound + IPBC relative to untreated control; higher = less growth inhibition
Conditions: compound concentration: 100 uM, IPBC concentration: 200 ng/ml
Outline: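 For each 96-well plate, 100 μl aliquots were prepared with Trichoderma virens ATCC 9645 spores suspended at 15,000 spores ml^−1 in potato dextrose broth. The spores had been harvested from potato dextrose agar plates after 7 days. Library compounds were present at 100 μM final, some wells also receiving a biocide at 200 ng ml^−1, and plates were grown at 30 °C with OD600 read on a BioTek EL800 at 40 h and 72 h. Reported growth, relative to the control lacking both agents, is the mean of duplicate screens.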

## CCN1CCCC1CNC(=O)c1cc(S(N)(=O)=O)ccc1OC (configuration not stated) [Sulpiride] + CCCCNC(=O)OCC#CI [3-iodo-2-propynyl butylcarbamate (IPBC)]
40 h
  growth yield: 86.41 ± 0.32%
72 h
  growth yield: 90.3 ± 0.94%

## NC(CO)C(=O)NNCc1ccc(O)c(O)c1O (configuration not stated) [Benserazide hydrochloride] + CCCCNC(=O)OCC#CI [3-iodo-2-propynyl butylcarbamate (IPBC)]
40 h
  growth yield: 63.9 ± 0.64%
72 h
  growth yield: 75.2 ± 0.52%

## CC(C(=O)O)c1cccc(C(=O)c2ccccc2)c1 (configuration not stated) [Ketoprofen] + CCCCNC(=O)OCC#CI [3-iodo-2-propynyl butylcarbamate (IPBC)]
40 h
  growth yield: 74 ± 0.95%
72 h
  growth yield: 86.4 ± 1.5%

## CN[C@@H]1[C@H](O)[C@H](NC)[C@H]2O[C@@]3(O)C(=O)C[C@@H](C)O[C@H]3O[C@@H]2[C@H]1O [Spectinomycin dihydrochloride] + CCCCNC(=O)OCC#CI [3-iodo-2-propynyl butylcarbamate (IPBC)]
40 h
  growth yield: 104 ± 13%
72 h
  growth yield: 103 ± 8%

## CCC(C)(C)c1ccc(CC(C)CN2C[C@@H](C)O[C@@H](C)C2)cc1 (some centres not stated) [Amorolfine hydrochloride] + CCCCNC(=O)OCC#CI [3-iodo-2-propynyl butylcarbamate (IPBC)]
40 h
  growth yield: 3.97 ± 0.16%
72 h
  growth yield: 2.94 ± 0.21%

## CC1CCc2cc(F)cc3c(=O)c(C(=O)O)cn1c23 (configuration not stated) [Flumequine] + CCCCNC(=O)OCC#CI [3-iodo-2-propynyl butylcarbamate (IPBC)]
40 h
  growth yield: 78.63 ± 0.16%
72 h
  growth yield: 97.12 ± 0.84%

## CC(C)(C)C(=O)OCOC(=O)[C@@H]1N2C(=O)[C@@H](/N=C/N3CCCCCC3)[C@H]2SC1(C)C [Pivmecillinam hydrochloride] + CCCCNC(=O)OCC#CI [3-iodo-2-propynyl butylcarbamate (IPBC)]
40 h
  growth yield: 57.8 ± 4.5%
72 h
  growth yield: 77.2 ± 3.1%

## CC(C(=O)O)c1ccc(-c2ccccc2)c(F)c1 (configuration not stated) [Flurbiprofen] + CCCCNC(=O)OCC#CI [3-iodo-2-propynyl butylcarbamate (IPBC)]
40 h
  growth yield: 43.4 ± 3.3%
72 h
  growth yield: 76.9 ± 2%

## Cc1oncc1C(=O)Nc1ccc(C(F)(F)F)cc1 [Leflunomide] + CCCCNC(=O)OCC#CI [3-iodo-2-propynyl butylcarbamate (IPBC)]
40 h
  growth yield: 40.2 ± 3%
72 h
  growth yield: 82 ± 1.5%

## Clc1cccc(Cl)c1NC1=NCCN1 [Clonidine hydrochloride] + CCCCNC(=O)OCC#CI [3-iodo-2-propynyl butylcarbamate (IPBC)]
40 h
  growth yield: 92.9 ± 5.6%
72 h
  growth yield: 99.2 ± 4.4%

## CN[C@@H]1[C@@H](O)[C@@H](O[C@@H]2[C@@H](O)[C@H](O[C@H]3O[C@H](CN)CC[C@H]3N)[C@@H](N)C[C@H]2N)OC[C@]1(C)O.CN[C@@H]1[C@@H](O)[C@@H](O[C@@H]2[C@@H](O)[C@H](O[C@H]3O[C@H]([C@@H](C)N)CC[C@H]3N)[C@@H](N)C[C@H]2N)OC[C@]1(C)O.CN[C@@H]1[C@@H](O)[C@@H](O[C@@H]2[C@@H](O)[C@H](O[C@H]3O[C@H]([C@@H](C)NC)CC[C@H]3N)[C@@H](N)C[C@H]2N)OC[C@]1(C)O [Gentamicine sulfate] + CCCCNC(=O)OCC#CI [3-iodo-2-propynyl butylcarbamate (IPBC)]
40 h
  growth yield: 98.3 ± 7.5%
72 h
  growth yield: 101 ± 4.4%

## CC(NCCC(c1ccccc1)c1ccccc1)c1ccccc1 (configuration not stated) [Fendiline hydrochloride] + CCCCNC(=O)OCC#CI [3-iodo-2-propynyl butylcarbamate (IPBC)]
40 h
  growth yield: 70.37 ± 0.16%
72 h
  growth yield: 93.7 ± 1.4%

## Cc1ccnc(NS(=O)(=O)c2ccc(N)cc2)n1 [Sulfamerazine] + CCCCNC(=O)OCC#CI [3-iodo-2-propynyl butylcarbamate (IPBC)]
40 h
  growth yield: 88.2 ± 6.2%
72 h
  growth yield: 90.9 ± 4.7%

## C[C@@H]1[C@H](O)[C@@H](C)/C=C/C=C/C=C/C=C/C=C/C=C/C=C/[C@H](O[C@@H]2O[C@H](C)[C@@H](O)[C@H](N)[C@@H]2O)C[C@@H]2O[C@](O)(C[C@@H](O)C[C@@H](O)[C@H](O)CC[C@@H](O)C[C@@H](O)CC(=O)O[C@H]1C)C[C@H](O)[C@H]2C(=O)O [Amphotericin B] + CCCCNC(=O)OCC#CI [3-iodo-2-propynyl butylcarbamate (IPBC)]
40 h
  growth yield: 37.3 ± 4.6%
72 h
  growth yield: 92.61 ± 0.73%

## CC(C(=O)O)c1cccc(Oc2ccccc2)c1 (configuration not stated) [Fenoprofen calcium salt dihydrate] + CCCCNC(=O)OCC#CI [3-iodo-2-propynyl butylcarbamate (IPBC)]
40 h
  growth yield: 73.9 ± 12%
72 h
  growth yield: 84 ± 9.1%

## CC(=O)NC1CCSC1=O (racemic) [N-Acetyl-DL-homocysteine Thiolactone] + CCCCNC(=O)OCC#CI [3-iodo-2-propynyl butylcarbamate (IPBC)]
40 h
  growth yield: 95.8 ± 7.8%
72 h
  growth yield: 96.3 ± 7.8%

## C[C@]12COC(=O)C[C@@H]1CC[C@@H]1[C@@H]2CC[C@@]2(C)[C@H]1CC[C@]2(C)O [Oxandrolone] + CCCCNC(=O)OCC#CI [3-iodo-2-propynyl butylcarbamate (IPBC)]
40 h
  growth yield: 102.8 ± 0.79%
72 h
  growth yield: 101.8 ± 0.94%

## CC1OC(OC2/C=C/C=C/C=C/C=C/CC/C=C/C=C/[C@H](C)[C@@H](O)[C@@H](C)[C@H](C)OC(=O)CC(O)CC(O)CC(O)CCC(O)C(O)C[C@]3(O)CC(O)C(C(=O)O)C(C2)O3)C(O)C(N)C1O (some centres not stated) [Nystatine] + CCCCNC(=O)OCC#CI [3-iodo-2-propynyl butylcarbamate (IPBC)]
40 h
  growth yield: 50.5 ± 2.5%
72 h
  growth yield: 104 ± 2.3%

## COC(=O)[C@H]1[C@H]2C[C@@H]3c4[nH]c5cc(OC)ccc5c4CCN3C[C@H]2C[C@@H](OC(=O)c2cc(OC)c(OC)c(OC)c2)[C@@H]1OC [Reserpine] + CCCCNC(=O)OCC#CI [3-iodo-2-propynyl butylcarbamate (IPBC)]
40 h
  growth yield: 102 ± 3.2%
72 h
  growth yield: 104 ± 2%

## CCN(CC)C(=O)Nc1ccc(OCC(O)CNC(C)(C)C)c(C(C)=O)c1 (configuration not stated) [Celiprolol hydrochloride] + CCCCNC(=O)OCC#CI [3-iodo-2-propynyl butylcarbamate (IPBC)]
40 h
  growth yield: 87 ± 5.7%
72 h
  growth yield: 92.2 ± 3.9%

## CCC(=O)O[C@]1(C(=O)CCl)[C@@H](C)C[C@H]2[C@@H]3CCC4=CC(=O)C=C[C@]4(C)[C@@]3(F)[C@@H](O)C[C@@]21C [Clobetasol propionate] + CCCCNC(=O)OCC#CI [3-iodo-2-propynyl butylcarbamate (IPBC)]
40 h
  growth yield: 109 ± 7.2%
72 h
  growth yield: 106 ± 4.7%
